Assay results reported in PubChem BioAssay (NCATS).
Values joined by “and” are separate entries in the source; they are usually repeats but may differ in a detail not shown here. Equal values may be shown once. Results filed as inconclusive are left out. A call without a number means that no potency is given here. Some structures have more than one record in an assay (separate samples or runs), and their calls can disagree. Active and inactive are the calls of the source. Calls come from the whole dose curve; as a rule, active = well fitted inhibition curve with a large enough effect; inconclusive = small, poorly fitted or top-dose-only effect; inactive = no such curve, though single readings can be large or run the other way.

Molecular target: M-phase phosphoprotein 8 (Homo sapiens) (UniProt Q99549)
Sequence (Q99549 whole entry, looked up): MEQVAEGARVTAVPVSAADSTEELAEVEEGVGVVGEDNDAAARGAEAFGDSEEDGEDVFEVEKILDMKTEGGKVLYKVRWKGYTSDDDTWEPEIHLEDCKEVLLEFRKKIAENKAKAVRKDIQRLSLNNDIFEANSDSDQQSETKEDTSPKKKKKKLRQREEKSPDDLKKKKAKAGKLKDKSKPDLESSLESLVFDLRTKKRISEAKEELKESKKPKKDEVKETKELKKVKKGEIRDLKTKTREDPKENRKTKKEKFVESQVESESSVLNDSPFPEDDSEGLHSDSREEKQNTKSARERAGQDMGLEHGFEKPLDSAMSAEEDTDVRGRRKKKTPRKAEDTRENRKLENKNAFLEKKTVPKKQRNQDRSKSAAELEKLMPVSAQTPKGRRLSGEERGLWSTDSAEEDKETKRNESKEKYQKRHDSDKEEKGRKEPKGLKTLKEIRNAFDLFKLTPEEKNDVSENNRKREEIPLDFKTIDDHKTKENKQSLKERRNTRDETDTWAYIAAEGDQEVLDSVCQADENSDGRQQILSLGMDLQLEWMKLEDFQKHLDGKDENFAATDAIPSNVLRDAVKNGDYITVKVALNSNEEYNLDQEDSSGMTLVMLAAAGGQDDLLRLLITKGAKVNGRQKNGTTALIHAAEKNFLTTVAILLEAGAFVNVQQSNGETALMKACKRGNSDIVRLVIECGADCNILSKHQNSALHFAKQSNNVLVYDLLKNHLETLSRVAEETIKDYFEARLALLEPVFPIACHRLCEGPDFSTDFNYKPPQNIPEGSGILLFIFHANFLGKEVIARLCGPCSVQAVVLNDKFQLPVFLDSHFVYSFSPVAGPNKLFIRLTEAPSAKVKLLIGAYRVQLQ
Experiment: qHTS Validation Assay for Inhibitors for MPP8 Chromodomain Interactions with Methylated Histone Tails (AID 488949); note: nearly all actives have a fitted effect of over 55% in size
Conditions: AlphaScreen MPP8 binding to H3K9me3 peptide; series mostly up to 57.1 µM
In short: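 50 nM MPP8 + 50 nM b-H3K9me3 peptide, PBS pH 7.4/0.01% Tween-20, 30 min RT; + cpd 30 min RT; + AlphaScreen donor/Ni-chelate acceptor beads 10 ug/mL final, 30 min dark; luminescence read.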
Potency is the fitted concentration of half-maximal effect.

CN(C)CCCO[C@@H]1[C@H]2OC(C)(C)O[C@H]2O[C@@H]1[C@H](O)CO was tested. Which Potency did it give?
The Potency was “inactive”.

With CC(C)NC[C@@H](O)c1ccc(O)c(O)c1 as the compound, how does the Potency read?
The Potency was “inactive”.

CN1CCc2ccccc2Cc2[nH]c3ccccc3c2CC1 was tested. Which Potency did it give?
The Potency was 50.1 µM (active) and inactive.

How did the Potency turn out when O=C(c1ccc(OCCCc2cnc[nH]2)cc1)C1CC1 was run?
The Potency was “inactive”.

For OC[C@H]1O[C@@H](n2cnc3c(Nc4ccccc4)ncnc32)[C@H](O)[C@@H]1O, which Potency is on record?
The Potency was “inactive”.

CC[C@@H](C)[C@H]1O[C@]2(CC[C@H]1C)C[C@@H]1C[C@@H](CC=C(C)[C@@H](O[C@H]3C[C@H](OC)[C@@H](O[C@H]4C[C@H](OC)[C@@H](O)[C@H](C)O4)[C@H](C)O3)[C@@H](C)C=CC=C3CO[C@@H]4[C@H](O)C(C)=C[C@@H](C(=O)O1)[C@]34O)O2 was tested. Which Potency did it give?
Its Potency is “inactive”.

For Nc1nc(SCc2ccc([N+](=O)[O-])cc2)c2ncn([C@@H]3O[C@H](CO)[C@@H](O)[C@H]3O)c2n1, which Potency is on record?
The Potency was “inactive”.

With CN(C)c1ccc(/C=C2\C(=O)Nc3ccccc32)cc1 as the compound, how does the Potency read?
The Potency was 28.2 µM (active) and 10.6 µM (active).

How did the Potency turn out when CN=c1nc(-c2ccccc2)n(-c2ccccc2)s1 was run?
Its Potency is 4.47 µM (active).

With COc1cccc(C(=O)NCCN2CCN(c3ccc(Cl)cc3)CC2)c1 as the compound, how does the Potency read?
Its Potency is “inactive”.

CO/N=C(\C(=O)N[C@@H]1C(=O)N2C(C(=O)O)=C(COC(C)=O)CS[C@H]12)c1csc(N)n1 was tested. Which Potency did it give?
The Potency was “inactive”.

How did the Potency turn out when N.N.N.N.N.N.N.N.N.N.N.N.N.N.O.O.[Ru+4].[Ru+5].[Ru+5] was run?
Its Potency is 8.44 µM (active).

Which Potency does the source give for O=c1[nH]c2cc(C(F)(F)F)ccc2n1-c1cc(C(F)(F)F)ccc1O here?
The Potency was “inactive”.
